68 compounds from PubChem BioAssay AID1117361 (Southern Research Institute, 2015) can be followed below.

About 900 (25%) of roughly 3,600 compounds were called active. How the calls were made is not given here. Not all results are given here. Entries that show only a call come without a potency. Potency and affinity values are given separately.

The target in this experiment is Protein Tat (Human immunodeficiency virus type 1 group M subtype B (isolate HXB2)) (UniProt P04608). The experiment can be described thus: HIV-1 Tat–TAR interaction blockers – biochemical, fluorescence polarization, FAM-labeled TAR RNA, counter-screen for Vif-APOBEC3G degradation inhibitor project, dose response (AID 1117361). The note with it: Tat-TAR RNA binding; series mostly up to 100 µM. (In general: In fluorescence polarisation assays a small probe gives low polarisation when free and higher when bound to something large.)
`COc1ccc(S(=O)(=O)NCCSCc2ccco2)cc1Cl`: the compound was classed as inactive. The result for `CC(=O)Nc1ccc(S(=O)(=O)Nc2ccc(NC(=O)c3ccco3)cc2)cc1` reads “inactive”.

Regarding `FC(F)(F)c1cccc(Oc2ccc3c(C(F)(F)F)cc(C(F)(F)F)nc3n2)c1`, the call was inactive. The result for `O=C(Cc1c(F)cccc1Cl)NNC(=O)c1ccccc1Cl` reads “inactive”.

In the case of `CCc1ccccc1NC(=O)CC(O)(C(=O)OC)C(F)(F)F` (stereo not drawn), the compound was classed as inactive. The result for `O=C(CN1C(=O)NC2(CCCCC2)C1=O)NCCC1=CCCCC1` reads “inactive”; that for `O=C(CN1C(=O)NC2(CCCCCCC2)C1=O)NCc1ccc2c(c1)OCO2`, “inactive”; that for `Cc1ccc(C(=O)COC(=O)CNC(=O)Cc2ccccc2)cc1[N+](=O)[O-]`, “inactive”. For `O=C(CN1C(=O)NC(c2ccc(F)cc2)C1=O)Nc1ccc2c(c1)OCCO2` (stereo not drawn) the value was “inactive”; for `O=C(CSc1nnc(-c2cccs2)o1)OC1CCCCC1`, “inactive”; for `CC1=C(C(=O)NCc2ccco2)C2(CCC(C)CC2)OC1=O` (stereo not drawn), “inactive”. For `O=C1COc2ccc(C(=O)NCc3ccco3)cc2N1` the value was “inactive”.

For `Fc1ccc2[nH]c3c(N4CCc5ccccc5C4)ncnc3c2c1`, the outcome was inactive. The result for `CC1CCN(C(=O)C2c3ccccc3C(=O)N3CCc4ccccc4C23)CC1` (stereo not drawn) reads “inactive”; that for `COc1ccc(-n2c(=O)[nH]cc(C(=O)N3CCc4ccccc43)c2=O)cc1`, “inactive”. `CCOc1ccc(C(=O)NC2CCN(S(=O)(=O)CC)CC2)cc1`: the call was inactive.

Regarding `CNS(=O)(=O)c1cccc(C(=O)OCc2cc(Cl)cc3c2OCOC3)c1`, the result was inactive.

Regarding `COCCn1c(SCC(=O)Nc2cc(C)on2)nc2cc(Cl)ccc2c1=O`, the compound was classed as inactive. For `CCN(CC)CCN=CC1=C(O)CNC1=O` the value was “inactive”; for `CCOc1ccccc1N1C(=O)c2ccc(C(=O)Nc3cccnc3)cc2C1=O`, “inactive”; for `C[C@H](NC(=O)NCc1cccs1)C(=O)O`, “inactive”.

As to `CCOC(=O)c1c(C)[nH]c(C)c1C(=O)COC(=O)c1cccc(S(=O)(=O)NC)c1`, the compound was classed as inactive. For `COc1ccc(NC(=O)/C(C#N)=C/c2ccc(Sc3nncn3C)c([N+](=O)[O-])c2)cc1`, the outcome was inactive.

Consider `CCN(c1ccc(NC(=O)COC(=O)c2ccc([N+](=O)[O-])o2)cc1)C(C)C`, for which the call was inactive. The result for `COc1ccc(NC(=O)/C(C#N)=C/c2ccc(Br)o2)cc1` reads “inactive”; that for `CCOC(CCNC(=O)c1cn(C)c(=O)c2c1c1ccccc1n2C)OCC`, “inactive”. The result for `COc1ccccc1-n1c(SCC(=O)NCc2ccc3c(c2)OCO3)nc2cc([N+](=O)[O-])ccc21` reads “inactive”. For `Nc1cc(N)nc(SCc2cc([N+](=O)[O-])cc3c2OCOC3)n1` the value was “inactive”; for `COCCn1c(N)c(N(Cc2ccccc2)C(=O)C2CCCCC2)c(=O)[nH]c1=O`, “inactive”. As to `Cc1ccc(S(=O)(=O)N2CCN(Cc3nc4sc(C)c(C)c4c(=O)[nH]3)CC2)cc1`, the outcome was inactive. For `CCc1ccc(C(=O)Nc2ccc(S(=O)(=O)Nc3nc(C)cc(C)n3)cc2)o1` the value was “inactive”; for `CCn1ncc(Br)c1C(=O)Nc1sc2c(c1C(N)=O)CCC2`, “inactive”; for `O=C(NC12CC3CC(CC(C3)C1)C2)c1ccc(S(=O)(=O)N2CCOCC2)cc1`, “inactive”. On to `CCOC(=O)CNC(=O)Cn1cnc2c(nnn2-c2ccc(F)cc2)c1=O`, for which the compound was classed as inactive. `Cc1nc2nc(COc3ccccc3)[nH]n2c(=O)c1Cc1ccccc1`: the call was inactive.

Take `O=c1cc2c(n[nH]1)CCCC2`: the compound was classed as inactive.

Turning to `O=C(Nc1cccc(Cl)c1)C1=Cc2cc(Cl)ccc2OC1`, the outcome was inactive.

Turning to `Cc1ccc(NC(=O)/C=C\C(=O)O)c([N+](=O)[O-])c1`, the outcome was inactive. As to `O=C(CSc1ncnc2ccccc12)Nc1cccc(S(=O)(=O)N2CCOCC2)c1`, the result was inactive. For the compound `CCN(CC)S(=O)(=O)c1cccc(NC(=O)/C=C/c2cccc([N+](=O)[O-])c2)c1`, the compound was classed as inactive. For `Cc1nc(NC(=O)/C=C/c2ccccc2)sc1C(=O)Nc1ccccc1` the value was “inactive”.

As to `COc1ccc(NC(=O)/C=C/c2ccc(S(=O)(=O)N3CCOCC3)cc2)cc1`, the compound was called inactive. The result for `Cc1sc2nc(SCC(=O)N3CCOCC3)[nH]c(=O)c2c1C` reads “inactive”; that for `Cc1cc(C)cc(C(=O)N2CCC(C(N)=O)CC2)c1`, “inactive”; that for `O=C(CNS(=O)(=O)c1ccccc1)OCC(=O)c1ccc(OC(=O)c2ccccc2)cc1`, “inactive”. For `O=C1CCc2cc(S(=O)(=O)NC(Cc3ccccc3)C(=O)NCC3CCCO3)ccc2N1` (stereo not drawn) the value was “inactive”.

As for `NC(=O)c1nsnc1-c1ccccc1O`, the outcome was inactive. The result for `CC1C=CC=CC=CC=CC=CC=CC=CC(OC2OC(C)C(O)C(N)C2O)CC2OC(O)(CC(O)CC(O)C(O)CCC(O)CC(O)CC(=O)OC(C)C(C)C1O)CC(O)C2C(=O)O` (stereo not drawn) reads “inactive”. For the compound `COc1ccc(S(=O)(=O)N(C)Cc2cccs2)cc1Br`, the compound was classed as inactive. Consider `O=C(OCn1nnc2ccccc2c1=O)C1=COCCO1`, for which the call was inactive. The result for `CC(=O)Nc1ccc(N=Nc2ccccc2)cc1` reads “inactive”; that for `O=C(NCCNC(=O)c1cc(OCC(F)(F)F)ccc1OCC(F)(F)F)Nc1cccc(C(F)(F)F)c1`, “inactive”. In the case of `Cc1cc(-c2ccccc2)nc(Oc2ccc(C(C)(C)C)cc2)c1S(C)(=O)=O`, the result was inactive. Take `CCc1nnc(NC(=O)CSc2nnc(Cc3ccccc3)n2-c2ccc(OC)cc2)s1`: the compound was called inactive. For `COc1ccc(CN2CCNC(=O)C2CC(=O)NC2CCCC2)cc1OC` (stereo not drawn) the value was “inactive”. As for `COc1ccc(C(=O)NC2CC3CCCC(C2)N3CC(C)C)cc1` (stereo not drawn), the call was inactive.

For the compound `C=C1Cn2c(nnc2-c2ccc(Cl)cc2)S1`, the compound was classed as inactive. For `Cc1ccc(C)c(OCCC(=O)Nc2ccccc2C(=O)NC2CC2)c1` the value was “inactive”; for `Cc1ccc2c(Cl)cc(Cl)c(OCC(=O)NCc3ccco3)c2n1`, “inactive”; for `CCC1CCC2(CC1)NC(=O)N(CC(=O)Nc1ccc(OC)c(Cl)c1)C2=O` (stereo not drawn), “inactive”.

For the compound `CC(C)(C)NC(=O)COC(=O)c1cc(S(=O)(=O)N2CCCCC2)ccc1N1CCOCC1`, the outcome was inactive.

`CCOCCCNC(=O)c1ccccc1Br`: the compound was classed as inactive. For `O=C1[C@@H]2CSCN2C(=O)CN1CCc1cccc(F)c1` the value was “inactive”. For `COc1ccc(C(=O)Cn2c(=N)n(C)c3ccccc32)cc1` the value was “inactive”. For `CCn1c(CNC(C)=O)nnc1SCC(=O)c1ccc(Br)cc1` the value was “inactive”; for `CCN(c1ccccc1)S(=O)(=O)c1ccc(C(=O)NNC(=O)c2ccccc2F)cc1`, “inactive”. Consider `CN(C(=O)CSc1nnc(N)s1)c1c(N)n(Cc2ccccc2)c(=O)[nH]c1=O`, for which the compound was called inactive.

For `CC(C)CN(C(=O)CN1CCN(S(=O)(=O)c2ccccc2)CC1)c1c(N)n(CC(C)C)c(=O)[nH]c1=O`, the compound was called inactive.
